COUP-TFII inh: NR2F2 transcriptional activity inhibitors, primary screen, cell-based, luciferase reporter, HEK293T, luminescence | inhibition, % at 8.6 µM | 0.7% of 370,000 active | COUP transcription factor 2 (Homo sapiens), P24468 | HEK293T NGFI-A luciferase reporter;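 active = inhibition above a per-plate cutoff, mean inhibition of test wells between control levels plus 3 SD, cut at about 38% in these data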;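 note: cells cotransfected with COUP-TFII expression vector driving the NGFI-A reporter; 0% = median of COUP-TF2 test wells and 100% = reporter-only cells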
NCOA1 inh: SRC1 coactivator transcriptional activity inhibitors, primary screen, cell-based, luminescence; Nuclear receptor coactivator 1 (Homo sapiens), Q15788; inhibition, % at 3.6 µM; 0.12% of 360,000 active; AID 588354, 2011; HEK293 GAL4-SRC1 luciferase reporter;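 active = inhibition above the campaign mean plus 3 SD, with each screening campaign given its own cutoff, cut at about 60% in these data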;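 note: 0% = DMSO treated cells and 100% = gossypol at 36 µM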
LRH-1 inv ag: LRH-1 (NR5A2) inverse agonists, primary screen, cell-based, luminescence, HEK293T, StAR-luciferase reporter; Nuclear receptor subfamily 5 group A member 2 (Homo sapiens), O00482; LRH-1 transfected, 24 h; inhibition, % at 3.6 µM; 0.13% of 360,000 active; AID 602396, 2012;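 active = inhibition above the mean inhibition of all tested compounds plus 3 SD, cut at about 73% in these data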;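 note: 0% = DMSO wells and 100% = reporter-only cells lacking LRH-1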
SRC3 inh: SRC3 coactivator transcriptional activity inhibitors, primary screen, cell-based, luminescence | Nuclear receptor coactivator 3 (Homo sapiens), Q9Y6Q9 | HEK293 GAL4-SRC3 luciferase reporter | inhibition, % at 3.6 µM | 0.17% of 360,000 active | AID 588352, 2011;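 active = inhibition above a per-campaign cutoff, the mean of all compounds plus 3 SD, cut at about 60% in these data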;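 note: 0% = DMSO-treated cells and 100% = gossypol-treated cells at 36 µM; higher means less SRC3-driven luciferase light from the GAL4 reporter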
Gli-Sufu block: Gli-Sufu pathway antagonists, primary screen, luciferase luminescence, Sufu-KO-LIGHT cells, uHTS | Sufu-KO-LIGHT fibroblasts, Gli luciferase reporter luminescence | inhibition, % at 5 µM | 0.74% of 340,000 active | AID 588413, 2011;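 active = inhibition above about 55%, limit read from the data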;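 note: 0% = DMSO-treated cells and 100% = wells with medium but no cells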
SRC2 inh: inhibition of GAL4-SRC2 driven luciferase reporter, primary screen, SRC2 inhibitor project, cell-based, luminescence; Nuclear receptor coactivator 2 (Homo sapiens), Q15596; HEK293 GAL4-SRC2 luciferase reporter; inhibition, % at 9 µM; 0.17% of 370,000 active;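 active = inhibition above the mean inhibition of all tested compounds plus 3 SD, set per campaign, cut at about 52% in these data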;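 note: 0% = DMSO treated cells and 100% = cells given Gossypol at 36 µM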
Gli antag conf: Gli-SUFU pathway antagonists, confirmation, single concentration, luciferase luminescence, Sufu-KO-LIGHT cells; shares compounds with Gli-Sufu block; Gli luciferase reporter; AID 602428, 2012; inhibition, % at 5 µM; 40% of 2,500 active;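 active = mean inhibition at 5 µM reaching about 45%, limit read from the data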;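 note: plate controls were DMSO-treated cells for no effect and wells lacking cells for full effect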
Gli cytotox: cytotoxicity in Sufu-KO-LIGHT cells, confirmation, cytotoxicity control for Gli-SUFU antagonist project, cell-based, ATP luminescence, single concentration; shares compounds with Gli-Sufu block; cytotoxicity, % at 5 µM; 32% of 2,500 active;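 active = mean cytotoxicity at 5 µM above about 25%, limit read from the data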;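 note: cells exposed to compound overnight for roughly 16 to 18 hours; plate controls were DMSO wells with cells for no effect and medium without cells for full effect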
Wnt3a counter: Wnt3a reporter signal inhibition, confirmation, counter-screen for Gli-SUFU antagonist project, Wnt-LIGHT cells, luminescence, single concentration; shares compounds with Gli-Sufu block; Wnt3a-driven luciferase reporter; inhibition, % at 6.25 µM; 20% of 2,500 active; AID 651995, 2013;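 active = mean inhibition above about 25%, limit read from the data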
Starred values were filed as active, the others as inactive; nt = not tested or not shown. Shown are actives, neighbours in structure and some others; about 1.3% of the full set was active somewhere.

SMILES | COUP-TFII inh | NCOA1 inh | LRH-1 inv ag | SRC3 inh | Gli-Sufu block | SRC2 inh | Gli antag conf | Gli cytotox | Wnt3a counter
Cc1ccc(NC(=O)Nn2cnnc2)c(C)c1 | -9.2 | 8.2 | 7.0 | 6.4 | 55.1* | -25.0 | 31.1 | 8.0 | 9.6
COC(=O)[C@]12C[C@H](CC(=O)N3CCC(c4ccccc4)CC3)C(=O)N(Cc3cccc4ccccc34)C1=C[C@H](COCc1ccccc1)O[C@@H]2C | 22.4 | nt | nt | nt | nt | 8.1 | nt | nt | nt
Nc1ccc(Nc2nc(-c3cc4ccccc4oc3=O)cs2)cc1 | -24.1 | -118.1 | -45.6 | -75.8 | -4.0 | -54.6 | nt | nt | nt
O=C(NC1CCCCN(Cc2cccc(C(F)(F)F)c2)C1=O)c1ccc(Cl)c(Cl)c1 (stereo unspecified) | -15.4 | nt | nt | nt | nt | 10.3 | nt | nt | nt
COc1ccc(/C=N/Nc2nccnc2Cl)c(OC)c1 | -47.6 | -133.0 | -129.9 | -66.0 | -47.3 | -51.7 | nt | nt | nt
CC1(c2ccc3ccccc3c2)NC(=O)N(CC(=O)N2CCN(Cc3ccc(C#N)cc3)CC2)C1=O (stereo unspecified) | nt | 22.4 | 57.4 | 24.6 | 67.5* | nt | 71.5* | 21.4 | 32.2*
CC1=CC(C)(C)N=C(Nc2nc(C)c3cc(C)cc(C)c3n2)N1 | 18.1 | 10.5 | -11.8 | 11.1 | 50.4 | -19.9 | 26.3 | 16.3 | -68.4
C=CCn1c(O)c(N=NC(=S)Nc2ccccc2C)c2cc(S(=O)(=O)N3CCOCC3)ccc21 | 19.2 | 5.6 | 9.0 | -0.6 | 52.1 | 8.0 | 48.1* | 32.0* | -48.9
CCOC(=O)C1CCCN(CC(O)COc2ccccc2C(C)=O)C1 (stereo unspecified) | 6.0 | -20.6 | -0.1 | 13.8 | 6.1 | -0.8 | nt | nt | nt
CN1CC=C(c2ccccc2)N(c2ccc(Cl)cc2)C1=O | -22.3 | nt | nt | nt | nt | -30.7 | nt | nt | nt
CC1(C)CC(NNCCC#N)=CC(=[N+]2CCCC2)C1 | -7.3 | 7.3 | 2.1 | 4.5 | 5.1 | 22.2 | nt | nt | nt
Cc1ccc(N/C(N)=N/c2nc(C)cc(C)n2)cc1 | 3.0 | -3.6 | 6.8 | 36.2 | 43.9 | -1.4 | nt | nt | nt
CCOc1ccccc1NC(=O)COC(=O)c1c(CC)noc1C | 23.7 | 6.9 | 3.4 | -25.9 | 66.9* | -1.4 | 24.2 | 8.6 | 0.6
O=[N+]([O-])c1ccc(N/N=C/c2sc(N3CCOCC3)nc2-c2ccccc2)c(S(=O)(=O)Nc2ccc(Cl)cc2)c1 | -24.1 | -9.0 | 1.3 | 5.3 | 90.2* | -13.1 | 90.0* | 3.4 | 72.0*
COc1ccc(Cl)cc1C(=O)Nc1ccccc1N1CCN(C(=O)C(C)C)CC1 | 17.4 | -2.0 | 4.8 | 2.3 | 50.5 | -7.9 | 24.1 | 34.0* | -54.5
COC(=O)Cc1[nH]n(-c2nc3ccccc3s2)c(=O)c1C(C)=Nc1ccc(Cl)cc1 | -17.4 | -20.5 | -2.7 | 1.6 | 85.9* | 3.6 | 92.5* | 18.2 | 103.9*
O=C(O)c1ccc(N/N=C/c2ccc(OC(=O)c3ccccc3Cl)cc2)cc1 | 21.4 | -31.8 | -64.7 | -14.1 | 60.5* | 0.6 | 63.8* | 6.5 | 79.4*
C=COC(=O)NC1CCc2cc(OC)c(OC)c(OC)c2-c2ccc(SC)c(=O)cc21 (stereo unspecified) | -64.9 | -11.7 | 28.6 | 14.0 | 66.2* | -5.1 | 64.4* | 63.0* | 39.8*
COc1ccc(-n2c(-c3ccccc3)c[n+]3c2CCC3)cc1 | 20.2 | 21.7 | 17.7 | 25.9 | 71.6* | 34.1 | 79.9* | 37.6* | 23.3
O=C(Cc1ncc(C(F)(F)F)cc1Cl)NCCc1ccccn1 | 12.5 | -8.7 | -8.0 | -3.1 | 55.1* | -3.6 | 22.4 | 12.4 | 1.4
COc1ccc(C=Nn2c(-c3ccc(F)cc3)n[nH]c2=S)cc1OCc1ccccc1 | 0.1 | nt | nt | nt | nt | 1.2 | nt | nt | nt
O=C(CCCCN1CCCCC1)c1ccccc1 | 14.5 | -3.5 | -3.1 | 19.6 | 0.2 | -17.9 | nt | nt | nt
NC(=O)CC(NC(=O)c1ccccc1)c1ccc(N2CCCCCCC2)c([N+](=O)[O-])c1 (stereo unspecified) | -4.6 | -2.7 | 17.6 | -3.0 | 36.4 | -2.3 | nt | nt | nt
O=C(CSc1nnc(-c2ccccc2)n1-c1ccc(Cl)cc1)c1ccc(Cl)cc1 | -4.6 | nt | nt | nt | nt | -7.2 | nt | nt | nt
CCCCC(=O)NC(c1ccc(N(CC)CC)cc1)c1ccc2cccnc2c1O (stereo unspecified) | 13.6 | 38.1 | 3.9 | 16.5 | 93.5* | 11.4 | 88.3* | 43.8* | 92.2*
SMILES | COUP-TFII inh | NCOA1 inh | LRH-1 inv ag | SRC3 inh | Gli-Sufu block | SRC2 inh | Gli antag conf | Gli cytotox | Wnt3a counter
Cc1oc(-c2ccccc2Cl)nc1CSCC(=O)NC1CC1 | -1.8 | 8.3 | -22.6 | -1.1 | -0.4 | -41.2 | nt | nt | nt
CC1CCC(NC(=O)c2cccc(S(=O)(=O)N3CCN(c4ccccc4)CC3)c2)CC1 (stereo unspecified) | 11.4 | 1.1 | -0.3 | -11.5 | 50.1 | -13.9 | 46.9* | 24.9 | -30.1
COC(=O)C1=C(C)N(Cc2cccc(C(F)(F)F)c2)C(=NCc2ccc(C(F)(F)F)cc2)NC1c1ccccc1 (stereo unspecified) | 16.6 | nt | nt | nt | nt | -3.8 | nt | nt | nt
CC(=O)N[C@@H]1C[C@@H]2O[C@H](CO)CC[C@@H]2O[C@@H]1CCc1ccc(-c2ccc(F)cc2)cc1 | 0.9 | nt | nt | nt | nt | 19.9 | nt | nt | nt
CN1/C(=C\C(=O)c2cccnc2)C(C)(C)c2ccccc21 | -8.3 | -1.3 | -24.6 | -8.3 | 5.2 | -11.4 | nt | nt | nt
Cc1ccc2nc(-c3ccc(CN4CCC5(CC4)CNc4ccccc45)cc3)c(-c3ccccc3)nc2c1 | -1.4 | nt | nt | nt | nt | -37.3 | nt | nt | nt
COCc1cc(CN2CCCC2)c(O)c2ncccc12 | 2.2 | 10.9 | 29.3 | -16.6 | 3.9 | -24.2 | nt | nt | nt
C=CCN1C(=O)[C@@H](CC(=O)NCc2cccs2)[C@]2(C(=O)OCC)CCCCC/C=C/12 | -13.4 | nt | nt | nt | nt | -18.2 | nt | nt | nt
